High-throughput results from PubChem BioAssay.
CHX counter – Cycloheximide Counterscreen for Small Molecule Inhibitors of Shiga Toxin; cell reporter, cycloheximide protein synthesis inhibition counterscreen; max response, %; 300,000 tested, 12% active; AID 2314, 2010; in the data active means max response mostly above about 13%, no sharp cut-off; inactive means mostly below about 14%; further: read at 38.3 µM for the half of the compounds with a filed dose; 0% is about no effect
Pf growth 96h – Primary qHTS for delayed death inhibitors of the malarial parasite plastid, 96 hour incubation; P. falciparum luciferase reporter growth, 96 h; Potency, µM (top dose mostly 28.7 µM), without a hit: at the highest dose activity change, negative = inhibition, most hits filed as inhibitors; 320,000 tested, 6.9% active; further: potency means the concentration at half of the fitted maximal effect; on the % scale 0 is the no-effect control and ±100 the full control effect
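Two-generation exposure (96 h) targets delayed-death phenotype. Reporter parasites carrying integrated firefly luciferase, in red cells at 2% hematocrit and 0.05% parasitemia final, kept at 37 C, 5% CO2; luminescence loss indicates inhibition.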
Pf growth 48h – Primary qHTS for delayed death inhibitors of the malarial parasite plastid, 48 hour incubation | P. falciparum luciferase growth in erythrocytes, 48 h | Potency, µM (top dose mostly 28.7 µM), without a hit: at the highest dose activity change, negative = inhibition, hits mostly inhibitors | 310,000 tested, 5.9% active | AID 504832, 2011; further: potency means the concentration at half of the fitted maximal effect; on the % scale 0 is the no-effect control and ±100 the full control effect
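First compound was added to culture medium, then infected red cells at 0.1% parasitemia and 2% hematocrit (final). After incubation at 37 C under 5% CO2, luciferase detection reagent was dispensed and light output recorded.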
Shiga toxin inh – A qHTS for Small Molecule Inhibitors of Shiga Toxin | Vero cells, Shiga toxin protein synthesis inhibition reporter | inhibition, % at 38.7 µM | 290,000 tested, 9.2% active | AID 2315, 2010; in the data active means inhibition mostly above about 28%, no sharp cut-off; inactive means mostly below about 43%; further: 0% is about no effect
Giardia FBPA inh – qHTS Assay for Inhibitors of Fructose-1,6-bisphosphate Aldolase from Giardia Lamblia; purified Giardia FBPA; AID 2451, 2010; A8B2U2; Potency, µM (doses to about 59.6 µM), inactives show at the top dose activity, negative = inhibition, hits mostly inhibitors; 290,000 tested, 0.71% active; further: potency means the concentration at half of the fitted maximal effect; on the % scale 0 is the no-effect control and ±100 the full control effect; nearly all actives have a fitted effect of over 55% in size
Target sequence (A8B2U2 whole entry, looked up): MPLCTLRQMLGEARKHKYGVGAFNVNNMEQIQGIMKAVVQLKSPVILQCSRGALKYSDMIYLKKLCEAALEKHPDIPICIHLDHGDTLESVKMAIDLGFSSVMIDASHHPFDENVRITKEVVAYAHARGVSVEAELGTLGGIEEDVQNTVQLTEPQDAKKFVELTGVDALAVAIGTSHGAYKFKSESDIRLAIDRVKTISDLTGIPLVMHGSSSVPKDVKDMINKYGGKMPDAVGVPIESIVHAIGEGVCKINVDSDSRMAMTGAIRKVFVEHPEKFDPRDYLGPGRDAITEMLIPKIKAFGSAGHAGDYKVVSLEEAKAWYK
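40 nM FBPA preincubated 10 min at RT with compound (up to 57.5 uM final), then substrate plus GAPDH/TPI/NAD/arsenate coupling and diaphorase/resazurin added. Fluorescence read after 20 min at RT, 525/598 nm.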
NS1 inh – qHTS Assay for Inhibitors of Influenza NS1 Protein Function. Potency, µM (titrated, usually from 46.1 µM), for the others: at the top dose activity, positive = more growth. 270,000 tested, 0.4% active; calls by dose curve; further: potency means the concentration at half of the fitted maximal effect; actives are rising curves; nearly all actives have a fitted effect of over 50% in size
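Recovery from NS1-induced slow growth read by OD600 in budding yeast switched to galactose assay medium (pH 6.0, -URA) at 1:100 dilution. Compound 23 nl per well; the matching strain lacking NS1 serves as control.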
Starred values were filed as active, the others as inactive; ? = inconclusive; / = no result shown; [ ] = remark or other dose. Most compounds without a hit are left out; they make up all but 21% or so of the library. Unless noted, the call rests on the fitted dose curve; in most records, active means well fitted curve in the direction sought with a large enough effect; inconclusive means small, poorly fitted or top-dose-only effect, or another doubt; inactive means no such curve, though single readings can be large; an effect the other way counts as inactive or inconclusive.

SMILES	CHX counter	Pf growth 96h	Pf growth 48h	Shiga toxin inh	Giardia FBPA inh	NS1 inh
NC(=O)C(=O)NN=C1C2CC3CC(C2)CC1C3	8.0*	5%	0%	16	-10%	8%
Cc1nn(-c2ccccc2)c(C)c1/C=N\N1CCN(c2ccc(Cl)cc2)CC1	-1	?	13µM*	-6	0%	-10%
OCc1cc(-c2ccccn2)no1	/	104%	?	/	/	/
Cc1nn(CC(=O)NCc2ccco2)c(C)c1[N+](=O)[O-]	1	19%	-6%	-21	2%	4%
CC(N)C(=O)NCC(=O)NC1CSSCC(C(=O)O)NC(=O)C(CO)NC(=O)C(C(C)O)NC(=O)C(Cc2ccccc2)NC(=O)C(C(C)O)NC(=O)C(CCCCN)NC(=O)C(Cc2c[nH]c3ccccc23)NC(=O)C(Cc2ccccc2)NC(=O)C(Cc2ccccc2)NC(=O)C(CC(N)=O)NC(=O)C(CCCCN)NC1=O (stereo not given)	/	?	1%	/	/	/
Cc1ccc(O)c(NS(=O)(=O)c2cccc3nsnc23)c1	14*	24%	28%	-4	-8%	-3%
Oc1cc(Cl)ccc1Oc1ccc(Cl)cc1Cl	-1	6µM*	9.5µM*	7	-2%	/
CCc1ccccc1N1CCN(S(=O)(=O)c2cc(OC)ccc2OC)CC1	-1	10µM*	-12%	-7	2%	-9%
c1nc(N2CC2)c2cnn([C@@H]3CCCCO3)c2n1	/	/	/	/	/	-4%
O=C(c1ccc(OC(F)(F)F)cc1)c1ncc[nH]1	39*	99%	103%	65*	8%	-2%
C[C@@]12C(=O)N(CC3CCCO3)CC(=O)N1[C@H]1c3ccccc3OC[C@@H]1[C@@H]2c1ccccc1 (stereo not given in full)	/	?	-26%	/	/	/
CC(C)C[C@H](NC(=O)[C@H](CC(C)C)NC(=O)[C@H](Cc1ccccc1)NC(=O)[C@@H](N)CO)C(=O)N[C@@H](CCCNC(=N)N)C(=O)N[C@@H](CC(N)=O)C(=O)N1CCC[C@H]1C(=O)N[C@@H](CC(N)=O)C(=O)N[C@@H](CC(=O)O)C(=O)N[C@@H](CCCCN)C(=O)N[C@@H](Cc1ccc(O)cc1)C(=O)N[C@@H](CCC(=O)O)C(=O)N1CCC[C@H]1C(=O)N[C@@H](Cc1ccccc1)C(=O)O	8	/	/	-5	4%	/
COc1ccc(CN2CCN(Cc3ccccc3)CC2)c(OC)c1	-3	107%	8%	1	-1%	8%
COc1ccccc1NS(=O)(=O)c1cc(C(=O)N2CCCC2)ccc1F	/	?	3.3µM*	/	/	/
COc1cc(OC)cc(-c2c(-c3ccc(F)cc3)c3cc(-c4ccc5[nH]ccc5c4)ccc3n2C)c1	/	1.7µM*	5.2µM*	/	/	/
c1ccc(-c2noc(-c3cccnc3)n2)nc1	42*	/	134%	80*	0%	?
COc1cc(C(=S)N2CCOCC2)ccc1OC(=O)/C=C/c1ccco1	20*	?	9%	23	-8%	/
CCOc1ccc(S(=O)(=O)NCCC(=O)N(C)Cc2cccs2)cc1	/	-17%	-18%	/	/	/
COc1ccc(CCNC(=O)c2cc(COc3c(C)cccc3C)on2)c(OC)c1	77*	-20%	1%	65*	1%	4%
Cc1noc(C)c1CSCC(=O)N(C)CC(=O)Nc1ccc(Cl)c(C(F)(F)F)c1	/	?	-15%	/	/	/
COc1cc(NC(=O)C2CCCN2C(=O)C2CCC(C)CC2)cc(OC)c1OC (stereo not given)	4	?	?	9	-11%	8%
CCCSc1ccc2nc(NC(=O)OC)[nH]c2c1	35*	223%	111%	141*	-8%	-5%
Cc1cc(C)n(-c2nc(C(=O)O)cs2)n1	8	7%	11%	-5	7%	/
Cc1ccc(CN2CCN(Cc3cnc(N4CCOCC4)s3)CC2CCO)o1 (stereo not given)	0	30%	2%	-5	-1%	-5%
O=C1CCCC/C1=C/Nc1ccc2c(c1)OCO2	30*	-18%	82%	109*	?	-2%
SMILES	CHX counter	Pf growth 96h	Pf growth 48h	Shiga toxin inh	Giardia FBPA inh	NS1 inh
COc1ccccc1-c1ccc(=O)n(CC(=O)NC(C)(C)C)n1	-2	7.4µM*	46%	5	3%	0%
CCC1CCCCN1C(=O)CSc1nnc(CNC(=O)c2c(F)cccc2Cl)o1 (stereo not given)	-3	-9%	-10%	13	/	18%
O=C(COC(=O)c1ccc(Cl)nc1)NNC(=O)c1ccc(Cl)cc1	/	28%	-3%	/	/	/
COc1ccc(N=C2C(=O)N3c4c(cccc42)C(C)=CC3(C)C)cc1	-3	12µM*	?	-5	-26%	-33%
Cc1ccc(S(=O)(=O)CC(CN2CCCCC2)N2CCCCC2)cc1 (stereo not given)	15	?	8.3µM*	16	0%	9%
Cc1ccc(C(=O)CN2C(=O)C(C)Oc3ccccc32)cc1 (stereo not given)	33*	17%	27%	39	2%	-6%
CCOc1ccc(S(=O)(=O)n2cnc(C)c2)cc1	-1	202%	?	-5	-6%	-12%
NC(=O)c1ccsc1NC(=O)c1coc2ccccc2c1=O	24*	493%	96%	104*	1%	7%
O=C(O)CC12CC3CC(C1)CC(n1ncc(N4CCC5(CC4)OCCO5)c(Cl)c1=O)(C3)C2	-3	0%	2%	-3	-3%	4%
CC(=O)c1ccc(S(=O)(=O)NC2CC(=O)N(c3ccc(C)c(C)c3)C2)cc1 (stereo not given)	/	-33%	-1%	/	/	/
COCCNC(=S)Nc1ccc(Cl)c(Cl)c1	15*	?	13%	5	3%	-3%
CCS(=O)(=O)Nc1cccc(C2=NN(S(C)(=O)=O)C(c3cccs3)C2)c1 (stereo not given)	-5	?	11%	5	/	13%
O=C(Nc1ccc(F)cc1F)c1ccc(-n2cccn2)nc1	16*	20%	39%	18	0%	/
O=C(CNC1CCCCC1)Nc1ccc([N+](=O)[O-])cc1C(=O)Nc1ccccc1F	0	?	?	-3	-8%	1%
O=C(CN1CCN(S(=O)(=O)c2ccc(Br)cc2)CC1)c1ccc(O)c(O)c1	5	?	?	-5	/	11%
O=C(NCCc1ccccc1)c1cccc(S(=O)(=O)N2CCCCC2)c1	28*	-13%	-8%	40*	-5%	-7%
Cc1ccccc1Nc1nnc(SCC(=O)c2c(N)n(C)c(=O)n(C)c2=O)s1	5	?	5.2µM*	-1	-9%	/
CCCCNCC(=O)Nc1ccc(NC(=O)CNCCCC)cc1	-3	12µM*	?	-18	1%	18%
COCCn1c(=O)c(C)nc2cnc(N3CCNCC3)nc21	/	/	/	/	-7%	/
